Values joined by “and” are separate entries in the source; they are usually repeats but may differ in a detail not shown here. Equal values may be shown once. Active and inactive are the calls of the source.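 Rule for the calls, unless noted: active = compounds whose cell count with miR-34 switched on is under 0.7 times the count with it off; inactive = the rest.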
Tests used:
[1] = hESC survival regulators, cell-based (AID 493140; call rule not given here;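 note: cells exposed to compounds for four days before counting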); details: human embryonic stem cell survival screen; stronger effect = higher value
[2] = liver-stage malaria parasite growth inhibition, primary screen, cell-based, HepG2, luciferase luminescence, HepG2 viability (AID 624349; in the data active = parasite load remaining mostly below about 12%, no sharp cut-off; inactive = mostly above about 10%;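 note: 100% = mean of DMSO negative control wells on the same plate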); details: P. berghei liver stage in HepG2, luciferase luminescence, concentration not given here; parasite load remaining: stronger effect = lower value; viability: measured here: HepG2 viability without parasites
[3] = stimulators of nuclear beta-catenin in C2C12, primary screen, imaging, WNT3A-conditioned medium, mouse C2C12, NPC library (AID 1117326; in the data active = nuclear beta-catenin stimulation mostly above about 4.2%, no sharp cut-off; inactive = mostly below about 10%); details: stronger effect = higher value
[4] = stimulators of insulin release from INS-1E, primary screen, cell-based, 5 mM glucose, NPC library (AID 1117329;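 active = compound raises insulin release from rat beta cells at 5 mM glucose, no numeric limit stated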); details: rat INS-1E insulin secretion, at 10 µM, stronger effect = higher value
[5] = growth inhibition of GSK3B-pretreated HCT116 cells – cell-based, CellTiter-Glo, 0.2 to 20 µM (AID 1117336;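 active = compounds lowering colon cancer cell viability after pretreatment blocking the GSK3B kinase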); details: HCT116 viability after GSK3B inhibitor, at 20 µM, stronger effect = higher value
[6] = inhibition of endothelial tube formation, primary screen, imaging, VEGF stimulated, CD31 staining, tube area, NPC library (AID 1117340;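 active = compound that reduces growth-factor-driven endothelial tube area in a mixed cell culture, no cutoff stated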); details: VEGF-stimulated ADSC/ECFC co-culture, at 10 µM, stronger effect = higher value
[7] = glucagon-like peptide 1 release enhancers, primary assay, NCI-H716 cell line, NPC library (AID 1117341;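 active = compound raises GLP1 secretion from the human gut endocrine cells, with no numeric limit stated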); details: NCI-H716 cells, at 10 µM, stronger effect = higher value
[8] = HCT116 colon cancer cell growth inhibition, primary screen, CellTiter-Glo luminescence, NPC library (AID 1117342;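 active = compounds that lower survival of HCT116 colon cancer cells in the luminescence readout, no numeric limit stated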); details: at 20 µM (top of the series)
[9] = CellTiter-Glo luminescent readout of SW480 viability loss, NPC library primary (AID 1117343;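 active = compounds that lower viability of the colon cancer cells in the luminescence readout, with no numeric limit stated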); details: CellTiter-Glo luminescence; at 20 µM (top of the series) unless noted
[10] = decreased DLD-1 cellular survival, CellTiter-Glo luminescent readout, NPC compound collection, primary HTS (AID 1117346;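 active = compounds that lower survival of DLD-1 colon cancer cells in the luminescence readout, no cutoff given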); details: DLD-1 viability, CellTiter-Glo luminescence; at 20 µM (top of the series)
[11] = differential killing of epithelial or mesenchymal cells, primary screen, imaging, PC-3E GFP, TEM4-18 mCherry, co-culture (AID 1345086;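 active = compounds killing one labelled cell type while sparing the other, by normalised counts and ratio limits, not self-fluorescent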;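 for all read-outs here: cells exposed to compound for 72 h before imaging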;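 for red/green cell ratio (normalised): normalised mesenchymal count divided by normalised epithelial count so high means epithelial killing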); details: imaging cell counts, at 1 µM; for red/green cell ratio (normalised): actives lie on both sides, counts scaled to control wells, 1 = unselective
[12] = sensitizers of A549 cells to miR-34 induction, primary screen, imaging, A549 dox-inducible miR-34, nuclei and caspase counts (AID 1347080); details: A549 miR-34 inducible, Hoechst nuclei count, 48 h
[13] = survival rescue of mitochondrial mutant cells in low glucose, primary screen, MELAS cybrids, Rieske KO mouse fibroblasts, CellTiter-Glo (AID 1508586;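 active = mean z-score across replicates of 1.96 or higher in either the MELAS or the Rieske mutant cell line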;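 note: z relative to plate mean and SD of compound and empty wells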)
[14] = target: NAD(+) hydrolase SARM1 (Homo sapiens) (UniProt Q6SZW1); experiment: SARM1 TIR NADase inhibitors, cell lysate, NAD-Glo luminescence (AID 1508614;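 active = compound whose remaining NAD level is above about 45 nM, limit read from the data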;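 note: higher remaining NAD means stronger inhibition of SARM1 NADase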); details: SAM-TIR HEK293T lysate NADase, at 1 µM, stronger effect = higher value
Chain of NAD(+) hydrolase SARM1 (Homo sapiens) (Q6SZW1 whole entry, looked up): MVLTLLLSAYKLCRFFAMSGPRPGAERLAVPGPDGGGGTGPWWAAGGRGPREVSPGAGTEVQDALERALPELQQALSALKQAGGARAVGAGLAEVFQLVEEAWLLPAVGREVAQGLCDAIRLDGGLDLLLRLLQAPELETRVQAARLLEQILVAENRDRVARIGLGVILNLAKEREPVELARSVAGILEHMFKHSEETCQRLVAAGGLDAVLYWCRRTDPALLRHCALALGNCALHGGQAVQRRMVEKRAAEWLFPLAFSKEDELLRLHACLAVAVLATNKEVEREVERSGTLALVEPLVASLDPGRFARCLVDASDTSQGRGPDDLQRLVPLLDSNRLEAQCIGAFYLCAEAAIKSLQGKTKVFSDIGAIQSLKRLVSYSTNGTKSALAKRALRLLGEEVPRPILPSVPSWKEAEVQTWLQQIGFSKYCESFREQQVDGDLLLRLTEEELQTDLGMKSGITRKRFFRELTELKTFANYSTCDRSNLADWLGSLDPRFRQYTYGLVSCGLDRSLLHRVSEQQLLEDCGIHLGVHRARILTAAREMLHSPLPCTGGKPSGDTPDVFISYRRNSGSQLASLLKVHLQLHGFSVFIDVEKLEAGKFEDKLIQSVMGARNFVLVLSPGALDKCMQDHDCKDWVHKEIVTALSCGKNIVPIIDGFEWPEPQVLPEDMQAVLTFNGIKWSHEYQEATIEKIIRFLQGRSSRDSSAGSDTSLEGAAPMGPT

[15] = LFS_MB_P medulloblastoma growth inhibition, cell-based, chromothripsis tumors, cisplatin or BGB combos (AID 1671449; in the data active = inhibition above about 80%;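 note: cells exposed for 96 hours; 0% = vehicle DMSO and 100% = killing by high DMSO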); details: LFS_MB_P medulloblastoma cells
[16] = HDN33 neuroblastoma growth inhibition, cell-based, chromothripsis tumors, cisplatin or BGB combos (AID 1671450; in the data active = inhibition above about 80%;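 note: cells exposed to compound for four days; 0% = vehicle DMSO and 100% = cell killing by high DMSO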); details: HDN33 neuroblastoma cells, stronger effect = higher value
[17] = ICB984 medulloblastoma cell growth inhibition, synergistic combos for chromothripsis tumors, cisplatin or BGB combos (AID 1671451; call rule not given here;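 note: cells exposed for 96 hours before readout; 0% = vehicle DMSO and 100% = killing by high DMSO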); details: ICB984 medulloblastoma cells, drug combinations, stronger effect = higher value
[18] = HTB85 osteosarcoma cell growth inhibition, synergistic combos for chromothripsis tumors, BGB or cisplatin IC20 combos (AID 1671453; in the data active = inhibition above about 80%;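 note: cells exposed for 96 hours before readout; 0% = vehicle DMSO and 100% = high DMSO killing control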); details: HTB85 osteosarcoma cells, drug combinations, stronger effect = higher value
[19] = MDA-MB-436 breast carcinoma cell growth inhibition, synergistic combos for chromothripsis tumors, BGB or cisplatin combos (AID 1671458; call rule not given here;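 note: cells exposed for 96 hours; 0% = vehicle DMSO and 100% = killing by high DMSO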); details: MDA-MB-436 breast carcinoma growth inhibition, drug combinations, stronger effect = higher value
[20] = measured here: epithelial PC-3E GFP cell survival
[21] = measured here: mesenchymal TEM4-18 mCherry cell survival
[22] = stronger effect = lower value, cell number ratio, induced over uninduced
[23] = measured here: relative caspase fold change +Dox/-Dox
[24] = measured here: total cells with miR-34 induction, stronger effect = lower value
[25] = measured here: total cells without miR-34 induction
[26] = MELAS cybrid survival, CellTiter-Glo 48 h, stronger effect = higher value
[27] = Rieske KO mouse fibroblast survival, CellTiter-Glo 72 h

In the case of CNCCCC1c2ccccc2C=Cc2ccccc21, the survival [1] is reported as 0.667 (inactive), the parasite load remaining [2] is reported as 64.9% (inactive) and 67.7% (inactive) and the viability [2] is reported as 77.6% and 100%. The nuclear beta-catenin stimulation ([3]; at 10 µM) was 2% (inactive), the nuclear beta-catenin stimulation ([3]; stimulation, at 2 µM) was 0.5% and the insulin secretion stimulation [4] was 1.7% (inactive). For the same molecule, the viability decrease [5] was -46.9% (inactive), the tube area decrease [6] was 40.6% (active) and the GLP1 secretion stimulation [7] was 6.8% (inactive). The inhibition of viability [8] was 39.3% (inactive), the viability decrease (inhibition) [9] was 87.8% (active) and the viability decrease (inhibition) [10] was 30.3% (inactive). The red/green cell ratio (normalised) [11] was 1.06 (inactive), the normalised cell number [11, 20] was 0.98 and the normalised cell number [11, 21] was 1.04. The fold change [12, 22] was 1.12 (inactive) and 0.946 (inactive) and 0.93 (inactive), the fold change [12, 23] was 1.27 and 1.04 and 5.53 and the cell count [12, 24] was 6500 and 6350 and 11800. For the same molecule, the cell count [12, 25] was 5820 and 6720 and 12700, the z-score [13, 26] was -0.141 (inactive) and the z-score [13, 27] was -0.441. The remaining NAD [14] was 10 nM (inactive).

For CN1CCN(c2c(F)cc3c(=O)c(C(=O)O)cn(CCF)c3c2F)CC1, the parasite load remaining [2] was 13% (inactive), the viability [2] was 62.5% and the nuclear beta-catenin stimulation ([3]; at 10 µM) was 0.3% (inactive). The nuclear beta-catenin stimulation ([3]; stimulation, at 2 µM) was 0.9%, the insulin secretion stimulation [4] was -1% (inactive) and the viability decrease [5] was -13.8% (inactive). The tube area decrease [6] was 12.8% (inactive), the GLP1 secretion stimulation [7] was 7.1% (inactive) and the inhibition of viability [8] was 4.1% (inactive). The viability decrease (inhibition) [9] was 4.9% (inactive), the viability decrease (inhibition) [10] was -10.7% (inactive) and the red/green cell ratio (normalised) [11] was 1.08 (inactive). For the same molecule, the normalised cell number [11, 20] was 1.16, the normalised cell number [11, 21] was 1.24 and the fold change [12, 22] was 0.864 (inactive). It also gave a fold change [12, 23] of 1.53, a cell count [12, 24] of 9860 and a cell count [12, 25] of 11400. For the same molecule, the z-score [13, 26] was -0.514 (inactive) and -0.443 (inactive), the z-score [13, 27] was -0.857 and -0.453 and the inhibition ([15]; at 0.5 µM, stronger effect = higher value) was 2.95% (inactive). For the same molecule, the inhibition ([15]; measured here: combination with BGB IC20, at 0.005 µM) was 20.9%, the inhibition ([15]; measured here: combination with BGB IC40, at 0.005 µM) was 16.6% and the inhibition ([15]; measured here: combination with BGB IC40, at 0.05 µM) was 22.7%. It also gave an inhibition ([15]; measured here: combination with cisplatin, at 0.5 µM, stronger effect = higher value) of -9.55%, an inhibition ([15]; measured here: combination with cisplatin, at 5 µM, stronger effect = higher value) of 1.02% and an inhibition ([16]; BGB combo, at 5 µM) of 17.4%. For the same molecule, the inhibition ([16]; at 0.5 µM) was 15.1% (inactive), the inhibition ([16]; cisplatin combo, at 5 µM) was 34.1% and the inhibition ([16]; measured here: with BGB IC20 combination, at 0.5 µM) was 12.4%. For the same molecule, the inhibition ([16]; measured here: with cisplatin IC20 combination, at 0.5 µM) was 22.9%, the inhibition ([16]; single agent, at 5 µM) was 6.61% and the inhibition ([17]; BGB IC20 combo, at 0.005 µM) was 3.45%. The inhibition ([17]; BGB IC40 combo, at 0.005 µM) was 12%, the inhibition ([17]; BGB IC40 combo, at 0.05 µM) was 3.66% and the inhibition ([17]; at 0.5 µM) was -15.4% (inactive). The inhibition ([17]; cisplatin combo, at 0.05 µM) was 0.969%, the inhibition ([17]; cisplatin combo, at 0.5 µM) was -17.2% and the inhibition ([17]; cisplatin combo, at 5 µM) was -29.4%. The inhibition ([17]; measured here: 5 uM single agent, at 5 µM) was -20.3%, the inhibition ([18]; at 0.5 µM) was 2.85% (inactive) and the inhibition ([18]; measured here: with BGB IC20, at 0.5 µM) was 3.83%. The inhibition ([18]; measured here: with BGB IC20, at 5 µM) was 4.56%, the inhibition ([18]; measured here: with cisplatin IC20, at 0.5 µM) was -12% and the inhibition ([18]; measured here: with cisplatin IC20, at 5 µM) was -2.52%. For the same molecule, the inhibition ([18]; single agent, at 5 µM) was 7.25%, the inhibition ([19]; at 0.5 µM) was 2.48% (inactive) and the inhibition ([19]; measured here: BGB combination, at 0.5 µM) was 6.04%. It also gave an inhibition ([19]; measured here: BGB combination, at 5 µM) of -1.46%, an inhibition ([19]; measured here: cisplatin combination, at 0.5 µM) of -0.921% and an inhibition ([19]; measured here: cisplatin combination, at 5 µM) of -0.504%.

For CN(C)CCN(Cc1ccc(Cl)cc1)c1ccccn1, the survival [1] was 0.25 (inactive), the parasite load remaining [2] was 93.8% (inactive) and the viability [2] was 98.9%. The nuclear beta-catenin stimulation ([3]; at 10 µM) was 1.9% (inactive), the nuclear beta-catenin stimulation ([3]; stimulation, at 2 µM) was 1.4% and the insulin secretion stimulation [4] was 88.8% (active). The viability decrease [5] was -112% (inactive), the tube area decrease [6] was -2% (inactive) and the GLP1 secretion stimulation [7] was 7% (inactive). The inhibition of viability [8] was 30.7% (inactive), the viability decrease (inhibition) [9] was 41.9% (inactive) and the viability decrease (inhibition) [10] was 2.4% (inactive). For the same molecule, the red/green cell ratio (normalised) [11] was 0.8 (inactive), the normalised cell number [11, 20] was 1.16 and the normalised cell number [11, 21] was 0.92. For the same molecule, the fold change [12, 22] was 0.853 (inactive), the fold change [12, 23] was 1.28 and the cell count [12, 24] was 7570. For the same molecule, the cell count [12, 25] was 8880, the z-score [13, 26] was -0.0317 (inactive) and the z-score [13, 27] was -0.776. For the same molecule, the remaining NAD [14] was 10 nM (inactive).
